± gives the standard deviation of the averaged measurements.
System: E. coli BW25113 marRABp lux reporter
Assay: promoter activity interaction Z-score (Lux/OD deviation from empty-vector control); higher = stronger promoter induction by the compound
Method: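 E. coli BW25113 (wild type or ΔmarA/ΔsoxS/Δrob) carrying pTU175 luxCDABE promoter reporters was grown in LB in 384-well plates at 37°C with each of 94 compounds at 4 two-fold concentrations, in biological duplicates. Luminescence and OD600 were read every 30 min for 12 h and integrated as AUC over 8 h (0-8 h WT, 1-9 h mutants). Lux AUC was divided by OD AUC; the interaction score is the residual of a Huber robust fit of each promoter against the empty-vector control, then Z-transformed per promoter.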

CN[C@@H]1[C@H](O)[C@H](NC)[C@H]2O[C@@]3(O)C(=O)C[C@@H](C)O[C@H]3O[C@@H]2[C@H]1O [Spectinomycin]
promoter activity interaction Z-score (0.62 µg/ml, genetic background: wild type): 0.174 ± 0.026
promoter activity interaction Z-score (0.62 µg/ml, genetic background: ΔmarA): 0.168 ± 0.75
promoter activity interaction Z-score (0.62 µg/ml, genetic background: Δrob): 0.332 ± 0.41
promoter activity interaction Z-score (0.62 µg/ml, genetic background: ΔsoxS): -0.125 ± 0.11
promoter activity interaction Z-score (1.2 µg/ml, genetic background: wild type): 0.433 ± 0.052
promoter activity interaction Z-score (1.2 µg/ml, genetic background: ΔmarA): 0.324 ± 0.39
promoter activity interaction Z-score (1.2 µg/ml, genetic background: Δrob): 0.402 ± 0.72
promoter activity interaction Z-score (1.2 µg/ml, genetic background: ΔsoxS): 0.018 ± 0.043
promoter activity interaction Z-score (2.5 µg/ml, genetic background: wild type): 0.0652 ± 0.25
promoter activity interaction Z-score (2.5 µg/ml, genetic background: ΔmarA): -0.102 ± 0.25
promoter activity interaction Z-score (2.5 µg/ml, genetic background: Δrob): -0.0628 ± 0.069
promoter activity interaction Z-score (2.5 µg/ml, genetic background: ΔsoxS): -0.128 ± 0.04
promoter activity interaction Z-score (5 µg/ml, genetic background: wild type): 0.205 ± 0.44
promoter activity interaction Z-score (5 µg/ml, genetic background: ΔmarA): 0.687 ± 1.1
promoter activity interaction Z-score (5 µg/ml, genetic background: Δrob): 0.305 ± 0.34
promoter activity interaction Z-score (5 µg/ml, genetic background: ΔsoxS): 0.00851 ± 0.23

CC[C@H]1OC(=O)[C@H](C)[C@@H](O[C@H]2C[C@@](C)(OC)[C@@H](O)[C@H](C)O2)[C@H](C)[C@@H](O[C@@H]2O[C@H](C)C[C@H](N(C)C)[C@H]2O)[C@](C)(OC)C[C@@H](C)C(=O)[C@H](C)[C@@H](O)[C@]1(C)O [Clarithromycin]
promoter activity interaction Z-score (3.7 µg/ml, genetic background: wild type): 2.9 ± 0.24
promoter activity interaction Z-score (3.7 µg/ml, genetic background: ΔmarA): 2.02 ± 0.13
promoter activity interaction Z-score (3.7 µg/ml, genetic background: Δrob): 1.54 ± 0.29
promoter activity interaction Z-score (3.7 µg/ml, genetic background: ΔsoxS): 2.44 ± 1
promoter activity interaction Z-score (7.5 µg/ml, genetic background: wild type): 3.84 ± 0.18
promoter activity interaction Z-score (7.5 µg/ml, genetic background: ΔmarA): 2.58 ± 0.055
promoter activity interaction Z-score (7.5 µg/ml, genetic background: Δrob): 2.57 ± 1.6
promoter activity interaction Z-score (7.5 µg/ml, genetic background: ΔsoxS): 4.77 ± 2.4
promoter activity interaction Z-score (15 µg/ml, genetic background: wild type): 2.6 ± 3
promoter activity interaction Z-score (15 µg/ml, genetic background: ΔmarA): 3.84
promoter activity interaction Z-score (15 µg/ml, genetic background: Δrob): 4.65 ± 1.9
promoter activity interaction Z-score (15 µg/ml, genetic background: ΔsoxS): 7.29 ± 0.54

O=c1[nH]c(=O)c2[nH]c(O)nc2[nH]1 [Sodium urate]
promoter activity interaction Z-score (28.4 µg/ml, genetic background: wild type): -0.098 ± 0.014
promoter activity interaction Z-score (28.4 µg/ml, genetic background: ΔmarA): -0.367 ± 0.46
promoter activity interaction Z-score (28.4 µg/ml, genetic background: Δrob): -0.0815 ± 0.3
promoter activity interaction Z-score (28.4 µg/ml, genetic background: ΔsoxS): -0.136 ± 0.38
promoter activity interaction Z-score (56.8 µg/ml, genetic background: wild type): -0.215 ± 0.019
promoter activity interaction Z-score (56.8 µg/ml, genetic background: ΔmarA): -0.183 ± 0.45
promoter activity interaction Z-score (56.8 µg/ml, genetic background: Δrob): -0.209 ± 0.11
promoter activity interaction Z-score (56.8 µg/ml, genetic background: ΔsoxS): -0.198 ± 0.26
promoter activity interaction Z-score (113.7 µg/ml, genetic background: wild type): 0.0146 ± 0.11
promoter activity interaction Z-score (113.7 µg/ml, genetic background: ΔmarA): -0.285 ± 0.48
promoter activity interaction Z-score (113.7 µg/ml, genetic background: Δrob): -0.227 ± 0.062
promoter activity interaction Z-score (113.7 µg/ml, genetic background: ΔsoxS): -0.19 ± 0.33
promoter activity interaction Z-score (227.3 µg/ml, genetic background: wild type): -0.107 ± 0.15
promoter activity interaction Z-score (227.3 µg/ml, genetic background: ΔmarA): 0.16 ± 0.43
promoter activity interaction Z-score (227.3 µg/ml, genetic background: Δrob): -0.0974 ± 0.043
promoter activity interaction Z-score (227.3 µg/ml, genetic background: ΔsoxS): -0.0308 ± 0.28
